Screening data deposited in PubChem BioAssay by several laboratories.
An excerpt weighted towards active compounds, which were near 27% of everything screened.
EphB4 antag: EphB4-ephrin-B2 interaction antagonism; hit rate 0.15% among 97,000; inhibition, % at 7 µM; EphB4 LBD / TNYL-RAW-Alexa532 peptide, fluorescence polarization; AID 720;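 active = inhibition above the screen-wide mean inhibition plus 3 SD, cut at about 15% in these data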
CYP2C19 inhib: human CYP2C19 inhibition. inhibition, % at 5 µM. CYP2C19 Supersomes, luciferin-H EGE luminescence, 30 min. hit rate 21% among 96,000;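 active = CYP2C19 inhibition above a set limit at 5 µM in the primary screen, cut at about 50% in these data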
Target sequence (P33261 whole entry, looked up): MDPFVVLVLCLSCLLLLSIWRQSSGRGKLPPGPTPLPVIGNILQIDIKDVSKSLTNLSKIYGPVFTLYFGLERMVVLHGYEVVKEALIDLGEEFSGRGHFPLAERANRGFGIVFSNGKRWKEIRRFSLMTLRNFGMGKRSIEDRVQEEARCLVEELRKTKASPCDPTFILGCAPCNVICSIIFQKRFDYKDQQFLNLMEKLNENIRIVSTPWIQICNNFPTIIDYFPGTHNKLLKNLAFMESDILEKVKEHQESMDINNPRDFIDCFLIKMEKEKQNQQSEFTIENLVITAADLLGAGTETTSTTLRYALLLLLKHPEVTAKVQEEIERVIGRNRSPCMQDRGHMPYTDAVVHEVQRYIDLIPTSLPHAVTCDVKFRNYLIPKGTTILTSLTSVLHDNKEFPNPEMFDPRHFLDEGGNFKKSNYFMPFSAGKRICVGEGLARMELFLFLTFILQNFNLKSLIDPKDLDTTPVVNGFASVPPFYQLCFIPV
CYP2C19 act: activators of human cytochrome P450 2C19; P33261; recombinant CYP2C19, luciferin-H EGE luminescence; hits give high values; 0 = fully inhibited enzyme, 1 = untreated enzyme; activation factor at 5 µM; 96,000 tested, under 10 active; AID 1025;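 active = activation factor of at least 2 at 5 µM in the primary screen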
CYP2C9 inh: inhibitors of human CYP2C9; CYP2C9 Supersomes, luciferin-H conversion, luminescence; P11712; hit rate 20% among 96,000; inhibition, % at 5 µM;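 active = blocking of liver enzyme CYP2C9 beyond about 50% at 5 µM, limit read from the data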
CYP2C9 act: activators of human CYP2C9; hit rate 1.4% among 96,000; activation factor at 5 µM; AID 1024; recombinant CYP2C9, luciferin-H conversion, luminescence; hits give high values; factor 1 = untreated enzyme, 0 = blocked;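 active = activation factor of 2 or more for CYP2C9 at a 5 µM dose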
Large screens that a line does not name were inactive.

COc1cccc(NC(=O)Cc2nnc(SCCOc3ccccc3)n2C)c1	none
COc1ccc(N/N=C(/Oc2ccc([N+](=O)[O-])cc2)C(C)=O)cc1	none (no result: CYP2C19 inhib, CYP2C19 act, CYP2C9 inh, CYP2C9 act)
Nc1cc(C(=O)OCC(=O)N2CCCC2)ccc1Cl	none
CCOc1ccc(S(=O)(=O)NCCSCc2ccco2)cc1	none
O=C(/C=C/Nc1cccc([N+](=O)[O-])c1)c1cccs1	CYP2C9 inh 70.7
O=C(Nc1ccn(Cc2ccccc2F)n1)c1ccc(COc2cccc(Br)c2)cc1	CYP2C9 inh 87.8
COc1ccc2[nH]c(=O)c(CN(Cc3nnnn3Cc3ccccc3)CC3CCCO3)cc2c1 (configuration not stated)	none
Cc1ccc(CNS(=O)(=O)/C=C/c2ccc3c(c2)OCO3)cc1	CYP2C19 inhib 99.0
O=C1CCCN1CCCn1cnc2c([nH]c3ccc(F)cc32)c1=O	none
CCOC(=O)COc1cc(Br)c(/C=N/Nc2ccccc2)cc1OC	none
O=C(CCCn1c(SCC(=O)NCC2CCCO2)nc2ccccc2c1=O)NCc1ccccc1 (configuration not stated)	CYP2C9 inh 56
Cc1cc2oc(=O)cc(CN3CCN(S(=O)(=O)c4ccc5c(c4)OCCO5)CC3)c2cc1C	CYP2C19 inhib 58.2, CYP2C9 inh 83.7 (no result: EphB4 antag)
O=C(c1cccc(F)c1)N1CCN=C1SCc1cccnc1	CYP2C19 inhib 91, CYP2C9 inh 82
O=S(=O)(c1cccs1)N1CN(CC2CCCO2)c2nc3ccccc3nc21 (configuration not stated)	none
CCOC(=O)c1ccccc1NC(=O)CSc1nnc(Cc2cccn2C)n1-c1ccc(F)cc1	CYP2C9 inh 57
COc1ccc(OC)c(C(=O)CN2C(=O)NC(C)(c3ccccc3)C2=O)c1 (configuration not stated)	CYP2C19 inhib 99, CYP2C9 act 2
CCOP(=O)(OCC)c1nc(-c2ccc(C)cc2)oc1N1CCOCC1	none (no result: CYP2C19 inhib, CYP2C19 act, CYP2C9 inh, CYP2C9 act)
C=CCn1c(SCC(=O)c2ccccc2)nnc1-c1cc2ccccc2o1	CYP2C19 inhib 78 (no result: EphB4 antag)
CCOC(=O)c1cccc(-n2c(C)nc3ccccc3c2=O)c1	none
COC(=O)c1ccc(C(=O)OC)c(NC(=O)CS(=O)(=O)Cc2ccccc2)c1	none
COC(=O)Nc1sccc1C(=O)Nc1sccc1C(=O)OC	none
CCOC(=O)CC1=C(C(=O)OCC)C(c2ccncc2)C(C#N)=C(N)O1 (configuration not stated)	CYP2C19 inhib 78.9, CYP2C9 inh 59.2
CCc1nc(N[C@H](C(=O)O)C(C)CC)c2oc3ccccc3c2n1 (some centres not stated)	none
O=C(NCc1ccco1)[C@@H]1CSC2c3ccccc3C(=O)N21 (some centres not stated)	CYP2C19 inhib 57
Cc1c(NC(=O)N(C)C)c(=O)n(-c2ccccc2)n1C	none (no result: CYP2C19 inhib, CYP2C19 act, CYP2C9 inh, CYP2C9 act)
Cc1cc(C)cc(NC(=O)CCN2CC(C)OC(C)C2)c1 (configuration not stated)	none
CC(C)c1[nH]nc2c1C(Cc1ccccc1)C(C#N)=C(N)O2 (configuration not stated)	CYP2C19 inhib 95.2, CYP2C9 inh 57.3
CCOc1cc(C2Nc3ccccc3C(=O)N2c2ccccc2OC)ccc1O (configuration not stated)	CYP2C9 inh 52
CC1(C)Cc2c(c(-c3ccco3)[nH]c(=O)c2C#N)CS1	none (no result: EphB4 antag)
CCN(CC)S(=O)(=O)c1ccc(C(=O)C(C#N)c2ccccn2)cc1 (configuration not stated)	none
COc1ccc(CCC(C(O)C(F)(F)F)S(=O)c2ccccc2)cc1 (configuration not stated)	CYP2C19 inhib 60, CYP2C9 inh 50
Cc1ccc(Oc2ccc3c(c2)C(=O)N(c2ccc(S(=O)(=O)Nc4nccs4)cc2)C3=O)cc1	CYP2C9 inh 63.5
CCOC(=O)N1CCC(NC(=O)C2CCN(S(=O)(=O)c3cccc4cccnc34)CC2)CC1	none (no result: EphB4 antag)
O=S(=O)(Nc1ccccn1)c1ccc(C2CCCCC2)cc1	none
CC(Cc1cccs1)NC(=O)Nc1ccccc1 (configuration not stated)	CYP2C19 inhib 89, CYP2C9 inh 57
CN(NC(=O)c1ccc(Cl)cc1)c1nc(-c2ccccc2)nnc1C(F)(F)F	none
O=C(CN1CCN(CC(=O)Nc2ccccc2C(F)(F)F)CC1)Nc1ccccc1F	CYP2C19 inhib 84.8
C=CCOc1ccc(NC(=O)C(=O)NCCCn2ccnc2)cc1	none
Cc1cccc(-n2c(O)c(C=Nc3c(C)n(C)n(-c4ccccc4)c3=O)c3ccccc3c2=O)n1	none
CCC(=O)NC(=S)Nc1cccc(NC(=O)c2ccccc2Cl)c1	none
O=C(CSc1nnnn1-c1ccc(Cl)cc1)N1CCc2ccccc2C1	CYP2C19 inhib 74.1
O=c1[nH]c(NCc2ccco2)nnc1Cc1ccccc1Cl	CYP2C9 act 2.5
O=C(CSc1nnnn1-c1ccccc1)N1CCCc2ccccc21	CYP2C19 inhib 79.7, CYP2C9 inh 57.9
COC(=O)CSc1nnc(-c2ccc(S(=O)(=O)N3CCC(C)CC3)cc2)o1	none
CC1Cc2ccccc2N1C(=O)COC(=O)Cn1nnc(-c2ccccc2)n1 (configuration not stated)	CYP2C19 inhib 64.9, CYP2C9 inh 87.6
Cc1nc(N2CCCC2)c2nnn(Cc3ccccc3Cl)c2n1	CYP2C19 inhib 91 (no result: EphB4 antag)
CC(C)c1[nH]nc2c1C(C(C)C)C(C#N)=C(N)O2 (configuration not stated)	CYP2C19 inhib 58.7
CCOc1ccc(S(=O)(=O)N2CCN(C(=O)c3sccc3C)CC2)cc1	CYP2C19 inhib 74
CCN(CC)C(=O)c1sc(NC(=O)Cc2ccc(OC)cc2)c(C#N)c1C	CYP2C19 inhib 77.6, CYP2C9 inh 77.9
CC1=NN(C(=O)c2cccc(Cn3nc(C)c([N+](=O)[O-])c3C)c2)C(O)(C(F)(F)F)C1 (configuration not stated)	CYP2C9 inh 70.0
O=C(c1cnn2c(C(F)F)cc(C3CC3)nc12)N1CCOCC1	none
Cc1cc(C2C(C#N)=C(N)OC3=C2C(=O)CCC3)c(C)s1 (configuration not stated)	CYP2C19 inhib 51.1
CCOC(=O)c1c(C)nc2sc3c(=O)n(-c4ccc(C(C)=O)cc4)nnc3c2c1-c1ccc(OC)cc1	CYP2C19 inhib 59.1
CNc1cc([N+](=O)[O-])ccc1N/C=C/C(=O)c1cccs1	none (no result: CYP2C19 inhib, CYP2C19 act, CYP2C9 inh, CYP2C9 act)
O=C(Nc1ccccc1)Nc1cccc2cccnc12	none
CC1(C)Cc2c(C#N)c(N3CCN(C(=O)c4ccco4)CC3)nc(-c3ccco3)c2CS1	none (no result: CYP2C19 inhib, CYP2C19 act, CYP2C9 inh, CYP2C9 act)
COc1ccc(C(CNC(=O)CCOc2ccccc2)N(C)C)cc1 (configuration not stated)	CYP2C19 inhib 55
O=C(CCCn1c(=O)[nH]c2ccsc2c1=O)N1CCN(Cc2ccc3c(c2)OCO3)CC1	none (no result: CYP2C19 inhib, CYP2C19 act, CYP2C9 inh, CYP2C9 act)
O=C(Cn1cnnn1)OCC(=O)c1ccc(Cl)s1	none
COC(=O)c1cc2sccc2n1Cc1nc(-c2ccc(OC)cc2)oc1C	none
COc1cccc(NC(=O)C2C3C=CC4(O3)C2C(=O)N(C2CC2)C4C(=O)NC2CCCCC2C)c1 (configuration not stated)	none
O=C(c1ccc2c(c1)N(Cc1ccccc1)CCS2)N1CCCCC1	none
COc1ccc(OC)c(-c2csc(N(Cc3ccco3)C(=O)c3cccs3)n2)c1	CYP2C19 inhib 78, CYP2C9 inh 85
CC(NO)C(C)(C)NO (configuration not stated)	none
CSc1ccccc1NC(=O)CN(Cc1ccc(Cl)cc1)S(C)(=O)=O	none
O=[N+]([O-])c1cc(C(F)(F)F)ccc1Sc1nccn1Cc1ccccc1	none
CC1(C)Cc2ccccc2-c2nnc(SCC(=O)N3CCc4ccccc43)n21	CYP2C9 inh 53.2
COC(=O)c1cc(OC)c(OC)cc1NC(=O)CN1CCOCC1	none
CC(NC(=O)c1ccc(F)cc1)C(c1cccs1)N1CCN(C)CC1 (configuration not stated)	none (no result: CYP2C19 inhib, CYP2C19 act, CYP2C9 inh, CYP2C9 act)
CCCCNC(=O)C(CC)Sc1nc2sc(C(=O)OC)c(C)c2c(=O)n1N (configuration not stated)	none (no result: CYP2C19 inhib, CYP2C19 act, CYP2C9 inh, CYP2C9 act)
COC(=O)c1ccc(NC(=O)CSc2nnc(COc3ccccc3)n2C)cc1	none
CCOc1ccccc1-n1c(N)c(C(N)=O)sc1=S	none
COc1cccc(C2C(C(=O)c3cccs3)=C(O)C(=O)N2c2cc(C)on2)c1 (configuration not stated)	CYP2C9 inh 57.7
